Most compounds without a hit are left out; they make up all but 21% or so of the library.
TDP1 cell CPT = DT40-hTDP1 cell growth loss with CPT; chicken DT40 Tdp1-/-;hTDP1 cells + 20 nM CPT, ATP luminescence, 48 h; Potency, µM (series often up to 46.2 µM), for inactives: at the top dose activity change, negative = growth inhibition, usual class: inhibitors; 12% of 420,000 active; further: potency means the concentration at half of the fitted maximal effect; on the % scale 0 is the no-effect control and ±100 the full control effect; nearly all actives have a fitted effect of over 55% in size
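Cell growth measured by CellTiter-Glo luminescence after a minimum 48 h, 37 C compound exposure with 20 nM CPT in Tdp1-knockout DT40 cells stably expressing hTDP1, seeded 400/well; qHTS titration format.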
DRD3 antagonist = antagonists of human D3 dopamine receptor; max response, negative = inhibition, %; 2.5% of 360,000 active; D3R cells, DiscoveRx beta-arrestin luminescence, antagonist mode; active compounds read low; in the data active means max response below about -50%; inconclusive means no clear call, values can overlap the other calls; further: on the % scale 0 is the no-effect control and ±100 the full control effect
Target sequence (P35462 whole entry, looked up): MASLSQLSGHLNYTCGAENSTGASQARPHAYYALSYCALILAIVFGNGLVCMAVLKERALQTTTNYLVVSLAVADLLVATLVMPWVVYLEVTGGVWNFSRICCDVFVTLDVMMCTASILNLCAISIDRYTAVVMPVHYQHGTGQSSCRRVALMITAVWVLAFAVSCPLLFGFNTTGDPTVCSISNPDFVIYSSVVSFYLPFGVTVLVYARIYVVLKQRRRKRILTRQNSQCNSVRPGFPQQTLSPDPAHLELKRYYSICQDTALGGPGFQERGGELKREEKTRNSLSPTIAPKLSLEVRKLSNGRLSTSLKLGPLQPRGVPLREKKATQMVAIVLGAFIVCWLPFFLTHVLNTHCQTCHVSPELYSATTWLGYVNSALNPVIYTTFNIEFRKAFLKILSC
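Cells plated overnight at 1500 cells/well, then exposed to library compounds with dopamine controls for 90 minutes at 37 degrees C. DiscoveRx reagent added for 30–60 minutes at room temperature; luminescence read, quantitative HTS format.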
IL-1B inflam inh = inflammasome signaling inhibition, IL-1 beta readout. THP-1 LPS/ATP IL-1B secretion, AlphaLISA, 16 h; active compounds read low. activity change, % at 57.5 µM. 4.7% of 360,000 active. AID 743279; in the data active means activity change below about -50%; inconclusive means mostly about -30% to -49%; further: on the % scale 0 is the no-effect control and ±100 the full control effect
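THP-1 cells pretreated 1 hr with compounds (up to 57.5 uM final), then stimulated with LPS (250 ng/mL final) plus ATP (1.25 mM final); secreted IL-1B measured by AlphaLISA after 16 hr, decreased signal indicating inhibition.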
ClpP mod = qHTS Assay for Activators of ClpP; ATP-dependent Clp protease proteolytic subunit (Bacillus subtilis (strain 168)), P80244; purified B. subtilis ClpP, FRET peptide cleavage, 20 min; Potency, µM (highest dose often 57.5 µM), inactives show at the highest dose activity change, negative = active; 1.9% of 340,000 active; AID 651965, 2013; active means well fitted falling curve with a large enough effect; inconclusive means small, poorly fitted or top-dose-only effect; inactive means no such curve, though single readings can be large or run the other way; further: potency means the concentration at half of the fitted maximal effect; the source files actives as falling curves though it sought activators and does not explain the sign; nearly all actives have a fitted effect of over 65% in size
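ClpP 10 microg/mL final, pH 8 Tris/KCl buffer with BSA, glycerol, Tween-20; compound pinned in; FRET-FV substrate; RT 20 min; Ex320/Em430; ΔFRET vs ADEP 5.8 microM, DMSO, no enzyme.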
DRD3 agonist = activates the human D3 dopamine receptor; P35462; D3R DiscoveRx beta-arrestin cells, luminescence, 90 min; max activation, %; 0.58% of 410,000 active; AID 652048; in the data active means max activation above about 30%; further: 0% is about no effect
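Cells at 1500/well, incubated overnight, then treated with pinned compounds (dopamine as control) for 90 min at 37 degrees C. DiscoveRx reagent added for 30 - 60 minutes at room temperature; luminescence read.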
TDP1 cell noCPT = qHTS for Inhibitors of human tyrosyl-DNA phosphodiesterase 1 (TDP1): qHTS in cells in absence of CPT | DT40 Tdp1-/- hTDP1 cells, no CPT, ATP luminescence, 48 h | AID 686978, 2013 | Potency, µM (titrated, usually from 46.2 µM), for inactives: at the top dose activity change, negative = growth inhibition, usual class: inhibitors | 15% of 420,000 active; further: potency means the concentration at half of the fitted maximal effect; on the % scale 0 is the no-effect control and ±100 the full control effect; nearly all actives have a fitted effect of over 55% in size
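A cellular qHTS used chicken DT40 cells lacking endogenous Tdp1 but carrying stably transfected human TDP1. Compounds were applied without camptothecin, and cell growth kinetics were judged by ATP-dependent luminescence after ≥48 hr.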
* hit, by the source's call; ? = inconclusive; nt = no result shown; ! = not active in a repeat; [ ] = another dose, or the depositor's remark. Unless noted, the call rests on the fitted dose curve; in most records, active means well fitted inhibition curve with a large enough effect; inconclusive means small, poorly fitted or top-dose-only effect; inactive means flat fitted curve, though single readings scatter.

SMILES	TDP1 cell CPT	DRD3 antagonist	IL-1B inflam inh	ClpP mod	DRD3 agonist	TDP1 cell noCPT
CSCC[C@H](NC(=O)[C@H](Cc1ccccc1)NC(=O)CNC(=O)CNC(=O)[C@@H](N)Cc1ccc(O)cc1)C(=O)O	0%[4.12 µM]	nt	nt	nt	nt	-2%[4.12 µM]
CCCCC[C@@H](/C=C/C=C\CCCCCCCC(=O)O)OO	7%[0.628 µM]	nt	nt	nt	nt	2%[0.628 µM]
CS(=O)c1ccc(-c2nc(-c3ccc(F)cc3)c(-c3ccncc3)[nH]2)cc1 (stereo unspecified)	30µM*!	nt	nt	nt	nt	15µM*
COC(=O)C1=C(c2ccc(F)cc2OCc2ccccc2)C[C@@H]2CC[C@H]1N2C(=O)N1CCCC1	6.5µM*	-5	12	2%	-22	5.8µM*
COCCCNP1(=O)OCC(C)([N+](=O)[O-])CO1 (stereo unspecified)	-15%	8	0	1%	-14	-13%
COc1ccc(CNCC(=O)N2CCC3(CC2)OCCO3)cc1	0%	-8	8	-8%	-5	-8%
Cc1ccc(C(=O)Nc2nc3ccccc3n2CCN2CCCC2)cc1	15µM*	-61*	-14	-5%	-25	13µM*
Cn1cccc1/C=C1\C(=O)NC(=O)N(CCC2=CCCCC2)C1=O	16µM*	?	33	nt	-3	13µM*
Cc1ccnc(NC(=O)CCCc2ccc(N(CCCl)CCCl)cc2)n1	0.23µM*	-21	3	0%	-1	0.58µM*
CCC(=O)OC1(Cc2ccc(CC)cc2)CC(C)N(C)CC1C (stereo unspecified)	-23%	-56*	-13	1%	-45	-24%
Cc1nc(Cl)sc1C(=O)Nc1ccc2ccccc2c1	4%	-27	-8	1%	-13	-26%
COc1cccc(OC)c1C1=NCC(=O)Nc2c1oc1ccc(Br)cc21	0.92µM*	?	21	-2%	-1	0.92µM*
CCn1nc(-c2cccs2)nc2c(=O)n(C)c(=O)nc1-2	0.58µM*	-81*	-68*	0%	-16	1.2µM*
Cc1ccc(Cn2nnnc2CN2CCC(n3nnc4cc(C)ccc43)CC2)cc1	?	-10	?	3%	-2	?
COc1ccc(N2CCN(Cc3nc4ccccc4[nH]3)CC2)cc1	3%	5	31	nt	-3	-8%
COc1cc(/C=C/C(=O)c2c(O)n(CCc3ccccc3)c(=O)[nH]c2=O)ccc1O	13µM*	-16	-99*	2%	0	10µM*
COc1nn(CSP(=S)(OC)OC)c(=O)s1	?	nt	nt	nt	5	?
O=C(Nc1ccc(OC(F)(F)F)cc1)c1cccn(Cc2ccccc2Cl)c1=O	1%	nt	nt	0%	3	-1%
CCOC(=O)c1c(C)n(Cc2ccccc2)c2ccc(O)cc12	-12%	-5	-3	nt	1	-30%
COC(=O)C1=C(c2ccc(S(C)(=O)=O)cc2)C[C@@H]2CC[C@H]1N2C(=O)N1CCCCC1	-27%	0	-4	-1%	16	-18%
COCCCNC(=O)c1c(NC(=O)c2ccccc2)n(Cc2ccccc2)c2nc3ccccc3nc12	?	-24	-3	32µM*	-3	-4%
COc1ccc(CNCCc2ccc3c(c2)OCO3)cc1Br	?	-27	0	1%	1	21µM*
Cc1nc(-c2cccc(CN(C)C(=O)Oc3ccc([N+](=O)[O-])cc3)c2)no1	?	-18	-7	2%	-1	16µM*

Screening data deposited in PubChem by National Center for Advancing Translational Sciences (NCATS).
